Reference: publication PMC5540273 (PLoS ONE, 2017)

These compounds were tested on RIOK1. Settings: concentration: 1 μM,replicates: in singlicate; n = 1.
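Note: KINOMEscan kinase panel screen.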

| Structure (SMILES) | %Inh |
| --- | --- |
| O=C(Nc1ccccc1)c1cccc(Oc2ccc3nccn3n2)c1 | 0% |
| Cc1ccc(CC(=O)N2CCc3cc(-c4cn(C)c5ncnc(N)c45)ccc32)cc1 [GSK2634758] | 25% |
| COC(=O)c1cccc(NC(=O)NC2CCN(c3ccnc(NCc4ccc(F)cc4)n3)CC2)c1 [GSK1379860] | 22% |
| Cc1n[nH]c2cc(Nc3ccnc(Nc4cccc(CN5CCOCC5)c4)n3)ccc12 [GW682569] | 100% |
| CCN1CCN(CCCC(=O)Nc2n[nH]c3nc(-c4ccc(O)cc4)c(Br)cc23)CC1 [SB-731579] | 39% |
| COc1ccc(Nc2nccc(N3CCC(NC(=O)c4cccc(C#N)c4)C3)n2)cc1 (centres unmarked) [GSK1379730] | 34% |
| C[C@@H](Oc1cc(-n2cnc3cc(-c4ccncc4)ccc32)sc1C(N)=O)c1ccccc1Cl [GSK479719] | 94.1% |
| Cc1nnc(-c2ccc3occ(-c4ccc(S(C)=O)cc4)c3n2)o1 (centres unmarked) | 0% |
| Cn1cc(-c2cccc3c(N)c(C(N)=O)nnc23)cn1 | 36% |
| Cl.Nc1n[nH]c2cc(-c3ccccn3)ccc12 [GSK2189892] | 47% |
| COc1cccc(CNC(=O)NC2CCN(c3ccnc(Nc4cc(OC)c(OC)c(OC)c4)n3)C2)c1 (centres unmarked) [GSK1379765] | 63% |
| Cc1ccc(C(=O)Nc2ccc(Oc3ccc4nc(NC(=O)C5CC5)cn4c3)c(F)c2)c(=O)n1-c1ccccc1 | 0% |
| Cc1cccc2c(-c3ccncc3)c(-c3ccc(F)cc3)nn12.Cl [GW461487] | 0% |
| C[C@@H](Oc1cc(-n2cnc3ccc(-c4ccncc4)cc32)sc1C(N)=O)c1ccccc1Cl [GSK483724] | 93% |
| CNC(=O)c1ccccc1Nc1nc(Nc2cccc(CS(C)(=O)=O)c2)ncc1C.O=CO [GSK1520489] | 97.9% |
| COc1cc2c(Nc3ccc(NC(=O)c4ccccc4)cc3)ncnc2cc1OCCCN1CCOCC1 [GSK301329] | 26% |
| O=C(Nc1ccc(Oc2ccc3nc(NC(=O)C4CC4)cn3n2)c(F)c1)c1cccn(-c2ccccc2)c1=O | 13% |
| COc1cc(Nc2nccc(N3CCC(NC(=O)c4cccc(C#N)c4)C3)n2)cc(OC)c1OC (centres unmarked) [GSK1379751] | 90.2% |
| CC(C)S(=O)(=O)N1CCN(Cc2ccc3c(c2)nc(NC(=O)c2ccsc2)n3C[C@H](O)c2ccccc2)CC1 [GW635815] | 36% |

| Structure (SMILES) | %Inh |
| --- | --- |
| Cn1ccc2ncnc(Oc3ccc(NC(=O)Nc4cccc(C(F)(F)F)c4)c(F)c3)c21 | 0% |
| Cc1ccc2c(-c3ccnc(Nc4ccc(C(F)(F)F)cc4)n3)cnn2n1 [GW819776] | 17% |
| C[C@@H]1CNc2c(sc3ccc4nc(-c5ccncc5)ccc4c23)C(=O)N1 | 0% |
| Cn1ccc2ncnc(Oc3ccc(NC(=O)Nc4cccc(C(F)(F)F)c4)c(Cl)c3)c21 | 6% |
| COc1cccc(OC)c1C(=O)Nc1cccc(-c2nn3ccccc3c2-c2ccnc(Nc3cccc(F)c3)n2)c1 [GSK361065] | 43% |
| CN1CCN(CCCNc2nccc(-c3c(-c4ccc(F)cc4)nn4cc(C(N)=O)ccc34)n2)CC1 [GW622475] | 46% |
| CCCC(=O)Nc1n[nH]c2ncccc12 [SB-601436] | 0% |
| Cn1ccc2ncnc(Oc3ccc(NC(=O)Nc4cc(C(C)(C)C)on4)c(Cl)c3)c21 | 2% |
| Cl.c1ccc(Oc2ccc(Nc3ccnc4cc(-c5ccc(CN6CCNCC6)o5)ccc34)cc2)nc1 [GW567142] | 0% |
| CC(=O)Nc1ccc(-c2cc3ncnc(SCC(=O)O)c3s2)cc1 | 8% |
| Cc1ccc(Nc2ccnc(Nc3ccc4c(c3)CS(=O)(=O)C4)n2)cc1O.Cl [GW579362] | 99.8% |
| COc1cccc(C2=C(Nc3cccc(Cl)c3)C(=O)NC2=O)c1 [SB-341556] | 41% |
| OCCn1cc(-c2cnc3nnn(Cc4ccc5ncccc5c4)c3n2)cn1 | 0% |
| Cn1ccc2ncnc(Oc3ccc(NC(=O)Nc4cncc(C(F)(F)F)c4)c(Cl)c3)c21 | 0% |
| CN(c1cccc(CNc2nc(Nc3ccc4c(c3)CC(=O)N4)ncc2C(F)(F)F)c1)S(C)(=O)=O | 78% |
| Cl.Cl.NC[C@H](CC1CCCCC1)NC(=O)c1ccc(-c2ccnc3[nH]ccc23)s1 [GSK1581428] | 100% |
| N#Cc1cccc(C(=O)NC2CCN(c3ccnc(Nc4ccc(F)cc4)n3)C2)c1 (centres unmarked) [GSK1379708] | 24% |
| c1ccc(Oc2ccc(Nc3ccnc4ccc(-c5ccccn5)cc34)cc2)cc1 [GW407034] | 16% |

These compounds were tested on RIOK2. Settings: concentration: 1 μM,replicates: in singlicate; n = 1.

| Structure (SMILES) | %Inh |
| --- | --- |
| O=C(Nc1ccccc1)c1cccc(Oc2ccc3nccn3n2)c1 | 11% |
| Cc1ccc(CC(=O)N2CCc3cc(-c4cn(C)c5ncnc(N)c45)ccc32)cc1 [GSK2634758] | 0% |
| COC(=O)c1cccc(NC(=O)NC2CCN(c3ccnc(NCc4ccc(F)cc4)n3)CC2)c1 [GSK1379860] | 0% |
| Cc1n[nH]c2cc(Nc3ccnc(Nc4cccc(CN5CCOCC5)c4)n3)ccc12 [GW682569] | 84% |
| CCN1CCN(CCCC(=O)Nc2n[nH]c3nc(-c4ccc(O)cc4)c(Br)cc23)CC1 [SB-731579] | 0% |
| COc1ccc(Nc2nccc(N3CCC(NC(=O)c4cccc(C#N)c4)C3)n2)cc1 (centres unmarked) [GSK1379730] | 0% |
| C[C@@H](Oc1cc(-n2cnc3cc(-c4ccncc4)ccc32)sc1C(N)=O)c1ccccc1Cl [GSK479719] | 9% |
| Cc1nnc(-c2ccc3occ(-c4ccc(S(C)=O)cc4)c3n2)o1 (centres unmarked) | 0% |
| Cn1cc(-c2cccc3c(N)c(C(N)=O)nnc23)cn1 | 52% |
| Cl.Nc1n[nH]c2cc(-c3ccccn3)ccc12 [GSK2189892] | 0% |
| COc1cccc(CNC(=O)NC2CCN(c3ccnc(Nc4cc(OC)c(OC)c(OC)c4)n3)C2)c1 (centres unmarked) [GSK1379765] | 0% |
| Cc1ccc(C(=O)Nc2ccc(Oc3ccc4nc(NC(=O)C5CC5)cn4c3)c(F)c2)c(=O)n1-c1ccccc1 | 0% |
| Cc1cccc2c(-c3ccncc3)c(-c3ccc(F)cc3)nn12.Cl [GW461487] | 100% |
| C[C@@H](Oc1cc(-n2cnc3ccc(-c4ccncc4)cc32)sc1C(N)=O)c1ccccc1Cl [GSK483724] | 70% |
| CNC(=O)c1ccccc1Nc1nc(Nc2cccc(CS(C)(=O)=O)c2)ncc1C.O=CO [GSK1520489] | 89% |
| COc1cc2c(Nc3ccc(NC(=O)c4ccccc4)cc3)ncnc2cc1OCCCN1CCOCC1 [GSK301329] | 14% |
| O=C(Nc1ccc(Oc2ccc3nc(NC(=O)C4CC4)cn3n2)c(F)c1)c1cccn(-c2ccccc2)c1=O | 0% |
| COc1cc(Nc2nccc(N3CCC(NC(=O)c4cccc(C#N)c4)C3)n2)cc(OC)c1OC (centres unmarked) [GSK1379751] | 0% |
| CC(C)S(=O)(=O)N1CCN(Cc2ccc3c(c2)nc(NC(=O)c2ccsc2)n3C[C@H](O)c2ccccc2)CC1 [GW635815] | 33% |

| Structure (SMILES) | %Inh |
| --- | --- |
| Cn1ccc2ncnc(Oc3ccc(NC(=O)Nc4cccc(C(F)(F)F)c4)c(F)c3)c21 | 0% |
| Cc1ccc2c(-c3ccnc(Nc4ccc(C(F)(F)F)cc4)n3)cnn2n1 [GW819776] | 84% |
| C[C@@H]1CNc2c(sc3ccc4nc(-c5ccncc5)ccc4c23)C(=O)N1 | 0% |
| Cn1ccc2ncnc(Oc3ccc(NC(=O)Nc4cccc(C(F)(F)F)c4)c(Cl)c3)c21 | 2% |
| COc1cccc(OC)c1C(=O)Nc1cccc(-c2nn3ccccc3c2-c2ccnc(Nc3cccc(F)c3)n2)c1 [GSK361065] | 2% |
| CN1CCN(CCCNc2nccc(-c3c(-c4ccc(F)cc4)nn4cc(C(N)=O)ccc34)n2)CC1 [GW622475] | 27% |
| CCCC(=O)Nc1n[nH]c2ncccc12 [SB-601436] | 0% |
| Cn1ccc2ncnc(Oc3ccc(NC(=O)Nc4cc(C(C)(C)C)on4)c(Cl)c3)c21 | 29% |
| Cl.c1ccc(Oc2ccc(Nc3ccnc4cc(-c5ccc(CN6CCNCC6)o5)ccc34)cc2)nc1 [GW567142] | 0% |
| CC(=O)Nc1ccc(-c2cc3ncnc(SCC(=O)O)c3s2)cc1 | 0% |
| Cc1ccc(Nc2ccnc(Nc3ccc4c(c3)CS(=O)(=O)C4)n2)cc1O.Cl [GW579362] | 66% |
| COc1cccc(C2=C(Nc3cccc(Cl)c3)C(=O)NC2=O)c1 [SB-341556] | 14% |
| OCCn1cc(-c2cnc3nnn(Cc4ccc5ncccc5c4)c3n2)cn1 | 0% |
| Cn1ccc2ncnc(Oc3ccc(NC(=O)Nc4cncc(C(F)(F)F)c4)c(Cl)c3)c21 | 29% |
| CN(c1cccc(CNc2nc(Nc3ccc4c(c3)CC(=O)N4)ncc2C(F)(F)F)c1)S(C)(=O)=O | 19% |
| Cl.Cl.NC[C@H](CC1CCCCC1)NC(=O)c1ccc(-c2ccnc3[nH]ccc23)s1 [GSK1581428] | 45% |
| N#Cc1cccc(C(=O)NC2CCN(c3ccnc(Nc4ccc(F)cc4)n3)C2)c1 (centres unmarked) [GSK1379708] | 0% |
| c1ccc(Oc2ccc(Nc3ccnc4ccc(-c5ccccn5)cc34)cc2)cc1 [GW407034] | 5% |
